# “And” between values parts separate entries of the source, which are not always exact repeats. Equal entries are not always repeated. Inconclusive results are not listed. The source made the active and inactive calls.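 The calls were made as follows, unless noted: active = normalized viability below 100% at a tested concentration; inactive = the rest.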
# What was measured:
# [1] = viability loss in pontine glioma line – cell-based, SU-DIPG-XIII, MIPE4.0, CellTiter-Glo, qHTS, dose response (AID 1347061; cut-off not given, nearly all actives have AC50 up to about 37 µM;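 also: cells exposed to compound for 48 hours before readout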); conditions: CellTiter-Glo ATP luminescence
# [2] = viability loss in pontine glioma line – cell-based, SU-DIPG-IV, MIPE4.0, CellTiter-Glo, qHTS, dose response (AID 1347063; cut-off not given, nearly all actives have AC50 up to about 30 µM;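 also: compound exposure lasted 48 hours before the viability readout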); conditions: CellTiter-Glo ATP luminescence
# [3] = growth inhibition of DIPG cells – cell-based, MIPE4.0 library, CellTiter-Glo luminescence, qHTS (AID 1347066; cut-off not given, nearly all actives have AC50 up to about 30 µM;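 also: cells exposed to compound for 48 hours before readout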); conditions: SU-DIPG-VI viability, CellTiter-Glo ATP luminescence
# [4] = viability loss in pontine glioma line – cell-based, SU-DIPG-XXV, MIPE5.0, CellTiter-Glo, qHTS, dose response (AID 1347065; cut-off not given, nearly all actives have AC50 up to about 26 µM;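 also: cells exposed to compound for 48 hours before ATP readout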); conditions: CellTiter-Glo ATP luminescence
# [5] = JHH-DIPG-1 glioma cell viability, MIPE5.0 library, CellTiter-Glo luminescence, qHTS (AID 1347067; cut-off not given, nearly all actives have AC50 up to about 26 µM;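 also: cells exposed to compound for 48 hours before readout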); conditions: JHH-DIPG-1 glioma viability, CellTiter-Glo ATP luminescence
# [6] = growth inhibition of DIPG cells – cell-based, MIPE5.0 library, qHTS (AID 1347068; cut-off not given, nearly all actives have IC50 up to about 30 µM); conditions: SU-DIPG-XXV viability
# [7] = compounds altering HSF1 focus formation in cells – imaging, Selleck Cancer Library (AID 1347162; in the data active = plate-normalised HSF1 focus index below about 0.46); conditions: human cells, HSF1 nuclear foci imaging, at 10 µM; SSMD: measured here: HSF1 foci SSMD mean; cell count: measured here: cell number; plate-normalised HSF1 focus index: stronger effect = lower value
# [8] = drug combination growth inhibition, ovarian cancer – cell-based, oncology-focused library, rucaparib conditional, profiling panel (AID 1508598); conditions: patient-derived ovarian cancer cells, CellTiter-Glo viability, 144 h, stronger effect = lower value
# [9] = viability loss in pontine glioma line – cell-based, JHH-DIPG-1, MIPE4.0, CellTiter-Glo, qHTS, dose response (AID 1347062; cut-off not given, nearly all actives have AC50 up to about 27 µM); conditions: JHH-DIPG-1 viability, CellTiter-Glo ATP luminescence
# [10] = viability loss with induced miR-34 in A549 – imaging, A549 dox-inducible miR-34, nuclei and caspase counts, primary screen (AID 1347080;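 active = compounds whose cell count with miR-34 switched on is under 0.7 times the count with it off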); conditions: A549 miR-34 inducible, Hoechst nuclei count, 48 h
# [11] = MELAS cybrid and Rieske KO viability enhancers – cell-based, MELAS cybrids, Rieske KO mouse fibroblasts, CellTiter-Glo, primary screen (AID 1508586;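 active = mean z-score across replicates of 1.96 or higher in either the MELAS or the Rieske mutant cell line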;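 also: z relative to plate mean and SD of compound and empty wells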); conditions: low glucose
# [12] = at 0.000305 µM, OCI-C5x cells, with rucaparib 10 µM, 100% = cells with rucaparib alone
# [13] = at 0.000305 µM, OCI-C5x cells, without rucaparib
# [14] = at 0.000305 µM, OCI-P5x cells, with rucaparib 20 µM, 100% = cells with rucaparib alone
# [15] = at 0.000305 µM, OCI-P5x cells, without rucaparib
# [16] = at 0.00122 µM, OCI-C5x cells, with rucaparib 10 µM, 100% = cells with rucaparib alone
# [17] = at 0.00122 µM, OCI-C5x cells, without rucaparib
# [18] = at 0.00122 µM, OCI-P5x cells, with rucaparib 20 µM, 100% = cells with rucaparib alone
# [19] = at 0.00122 µM, OCI-P5x cells, without rucaparib
# [20] = at 0.00488 µM, OCI-C5x cells, with rucaparib 10 µM, 100% = cells with rucaparib alone
# [21] = at 0.00488 µM, OCI-C5x cells, without rucaparib
# [22] = at 0.00488 µM, OCI-P5x cells, with rucaparib 20 µM, 100% = cells with rucaparib alone
# [23] = at 0.00488 µM, OCI-P5x cells, without rucaparib
# [24] = at 0.0195 µM, OCI-C5x cells, with rucaparib 10 µM, 100% = cells with rucaparib alone
# [25] = at 0.0195 µM, OCI-C5x cells, without rucaparib
# [26] = at 0.0195 µM, OCI-P5x cells, with rucaparib 20 µM, 100% = cells with rucaparib alone
# [27] = at 0.0195 µM, OCI-P5x cells, without rucaparib
# [28] = at 0.0781 µM, OCI-C5x cells, with rucaparib 10 µM, 100% = cells with rucaparib alone
# [29] = at 0.0781 µM, OCI-C5x cells, without rucaparib
# [30] = at 0.0781 µM, OCI-P5x cells, with rucaparib 20 µM, 100% = cells with rucaparib alone
# [31] = at 0.0781 µM, OCI-P5x cells, without rucaparib
# [32] = at 0.313 µM, OCI-C5x cells, with rucaparib 10 µM, 100% = cells with rucaparib alone
# [33] = at 0.313 µM, OCI-C5x cells, without rucaparib
# [34] = at 0.313 µM, OCI-P5x cells, with rucaparib 20 µM, 100% = cells with rucaparib alone
# [35] = at 0.313 µM, OCI-P5x cells, without rucaparib
# [36] = at 1.25 µM, OCI-C5x cells, with rucaparib 10 µM, 100% = cells with rucaparib alone
# [37] = at 1.25 µM, OCI-C5x cells, without rucaparib
# [38] = at 1.25 µM, OCI-P5x cells, with rucaparib 20 µM, 100% = cells with rucaparib alone
# [39] = at 1.25 µM, OCI-P5x cells, without rucaparib
# [40] = at 5 µM, OCI-C5x cells, with rucaparib 10 µM, 100% = cells with rucaparib alone
# [41] = at 5 µM, OCI-C5x cells, without rucaparib
# [42] = at 5 µM, OCI-P5x cells, with rucaparib 20 µM, 100% = cells with rucaparib alone
# [43] = at 5 µM, OCI-P5x cells, without rucaparib
# [44] = stronger effect = lower value, cell number ratio, induced over uninduced
# [45] = measured here: relative caspase fold change +Dox/-Dox
# [46] = measured here: total cells with miR-34 induction, stronger effect = lower value
# [47] = measured here: total cells without miR-34 induction
# [48] = MELAS cybrid survival, CellTiter-Glo 48 h, stronger effect = higher value
# [49] = Rieske KO mouse fibroblast survival, CellTiter-Glo 72 h
smiles,measurement,setting,value
CCOc1ccccc1OCCNC(C)Cc1ccc(OC)c(S(N)(=O)=O)c1 (stereo unspecified),outcome,[1],inactive
same,outcome,[2],inactive
same,outcome,[3],inactive
C[C@H](NC(=O)Cc1cc(F)cc(F)c1)C(=O)N[C@@H]1C(=O)N(C)c2ccccc2-c2ccccc21,AC50,[1],18.7 µM (active)
same,outcome,[4],inactive
same,outcome,[3],inactive
same,outcome,[5],inactive
same,outcome,[6],inactive
same,SSMD,[7],-0.743
same,cell count,[7],5760
same,plate-normalised HSF1 focus index,[7],0.981 (inactive)
same,viability,[8]; [12],117% (inactive)
same,viability,[8]; [13],120% (inactive)
same,viability,[8]; [14],94.9% (active)
same,viability,[8]; [15],97.1% (active)
same,viability,[8]; [16],121% (inactive)
same,viability,[8]; [17],124% (inactive)
same,viability,[8]; [18],93.1% (active)
same,viability,[8]; [19],102% (inactive)
same,viability,[8]; [20],118% (inactive)
same,viability,[8]; [21],127% (inactive)
same,viability,[8]; [22],90.9% (active)
same,viability,[8]; [23],102% (inactive)
same,viability,[8]; [24],122% (inactive)
same,viability,[8]; [25],129% (inactive)
same,viability,[8]; [26],101% (inactive)
same,viability,[8]; [27],97.6% (active)
same,viability,[8]; [28],122% (inactive)
same,viability,[8]; [29],132% (inactive)
same,viability,[8]; [30],96.3% (active)
same,viability,[8]; [31],104% (inactive)
same,viability,[8]; [32],131% (inactive)
same,viability,[8]; [33],145% (inactive)
same,viability,[8]; [34],90.1% (active)
same,viability,[8]; [35],99.7% (active)
same,viability,[8]; [36],142% (inactive)
same,viability,[8]; [37],144% (inactive)
same,viability,[8]; [38],97.9% (active)
same,viability,[8]; [39],99% (active)
same,viability,[8]; [40],146% (inactive)
same,viability,[8]; [41],141% (inactive)
same,viability,[8]; [42],87.4% (active)
same,viability,[8]; [43],90.3% (active)
O=c1c2ccccc2nc2n1CCc1c-2[nH]c2ccccc12,outcome,[1],inactive
same,outcome,[9],inactive
same,outcome,[3],inactive
same,fold change,[10]; [44],0.916 (inactive) and 0.956 (inactive)
same,fold change,[10]; [45],0.977 and 0.922
same,cell count,[10]; [46],6410 and 7870
same,cell count,[10]; [47],6990 and 8230
same,z-score,[11]; [48],-0.312 (inactive)
same,z-score,[11]; [49],0.166
CN(C)N=Nc1nc[nH]c1C(N)=O,outcome,[1],inactive
same,outcome,[2],inactive
same,outcome,[5],inactive
same,fold change,[10]; [44],0.887 (inactive) and 0.898 (inactive)
same,fold change,[10]; [45],1.47 and 1.18
same,cell count,[10]; [46],9080 and 7660
same,cell count,[10]; [47],10200 and 8520
same,z-score,[11]; [48],-0.353 (inactive) and -0.0151 (inactive)
same,z-score,[11]; [49],0.329 and 0.212
same,viability,[8]; [12],107% (inactive)
same,viability,[8]; [13],101% (inactive)
same,viability,[8]; [14],107% (inactive)
same,viability,[8]; [15],108% (inactive)
same,viability,[8]; [16],106% (inactive)
same,viability,[8]; [17],108% (inactive)
same,viability,[8]; [18],109% (inactive)
same,viability,[8]; [19],108% (inactive)
same,viability,[8]; [20],111% (inactive)
same,viability,[8]; [21],107% (inactive)
same,viability,[8]; [22],106% (inactive)
same,viability,[8]; [23],104% (inactive)
same,viability,[8]; [24],105% (inactive)
same,viability,[8]; [25],105% (inactive)
same,viability,[8]; [26],103% (inactive)
same,viability,[8]; [27],112% (inactive)
same,viability,[8]; [28],111% (inactive)
same,viability,[8]; [29],109% (inactive)
same,viability,[8]; [30],105% (inactive)
same,viability,[8]; [31],110% (inactive)
same,viability,[8]; [32],112% (inactive)
same,viability,[8]; [33],109% (inactive)
same,viability,[8]; [34],105% (inactive)
same,viability,[8]; [35],110% (inactive)
same,viability,[8]; [36],116% (inactive)
same,viability,[8]; [37],120% (inactive)
same,viability,[8]; [38],104% (inactive)
same,viability,[8]; [39],111% (inactive)
same,viability,[8]; [40],201% (inactive)
same,viability,[8]; [41],164% (inactive)
same,viability,[8]; [42],99.7% (active)
same,viability,[8]; [43],113% (inactive)
CCOC(=O)C1=C(C)NC2=C(C(=O)CC(C)(C)C2)C1c1ccc(-c2ccccc2)cc1 (stereo unspecified),outcome,[1],inactive
same,AC50,[2],14.8 µM (active)
same,AC50,[4],23.5 µM (active)
same,outcome,[6],inactive
C[C@@H](O)[C@H]1C(=O)N2C(C(=O)OCOC(=O)C(C)(C)C)=C(SC3CN(C4=NCCS4)C3)[C@H](C)[C@H]12,outcome,[1],inactive
same,outcome,[3],inactive
Cc1c(NC(=O)c2ccc(C(C)(C)C)cc2)cccc1-c1cn(C)c(=O)c(Nc2ccc(C(=O)N3CCOCC3)cc2)n1,outcome,[1],inactive
same,AC50,[2],10.5 µM (active)
same,outcome,[3],inactive
same,outcome,[6],inactive
same,fold change,[10]; [44],1.11 (inactive)
same,fold change,[10]; [45],0.695
same,cell count,[10]; [46],5460
same,cell count,[10]; [47],4900
same,z-score,[11]; [48],-0.54 (inactive)
same,z-score,[11]; [49],-0.156
C=C1[C@H](n2cnc3c(=O)[nH]c(N)nc32)C[C@H](O)[C@H]1CO,outcome,[1],inactive
same,outcome,[3],inactive
COc1cccc2c1CCCC2CCCN1CCN(C2CCCCC2)CC1 (stereo unspecified),outcome,[1],inactive
same,AC50,[2],18.7 µM (active)
same,SSMD,[7],-2.1
same,cell count,[7],5730
same,plate-normalised HSF1 focus index,[7],0.878 (inactive)
